# High-throughput results from PubChem BioAssay.
# In the library only some 1.4% were active in any assay of this set; here they are far more common.
# pCIP destab = p/CIP-EGFP fusion destabilizers, primary screen, fluorescence, F442A cells. Q05BA5. decrease of EGFP signal, % at 10 µM. 16 h. actives 0.01% (n = 290,000);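 active = EGFP signal decrease of at least 30% at 10 µM or well 3 SD below plate mean, unless failing retest; inactive = the rest, including hits failing retest or dose response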
# HTR5A ag ctr = HTR5A agonists in luminescence cell assay, primary screen, counter-screen for OPRM1-OPRD1 heterodimer agonist project, full-deck HTS; 5-hydroxytryptamine receptor 5A (Homo sapiens), P47898; cell-based; activation, % at 9.3 µM; actives 0.61% (n = 340,000); AID 504692, 2011; in the data active = activation mostly above about 9.5%, no sharp cut-off; inactive = mostly below about 7.6%
# HTR5A inv ctr = HTR5A inverse agonists in luminescence cell assay, primary screen, counter-screen for OPRM1-OPRD1 heterodimer inverse agonist project, full-deck HTS. 5-hydroxytryptamine receptor 5A (Homo sapiens), P47898. HTR5A cell line, inverse agonism. inhibition, % at 9.3 µM. actives 0.083% (n = 340,000). AID 504634, 2011; in the data active = inhibition mostly above about 23%, no sharp cut-off; inactive = mostly below about 18%
# MOR-DOR inv ag = inverse agonists of MOR-DOR heterodimerization, primary screen, cell-based, luminescence | cell-based MOR-DOR heterodimer luminescence, inverse agonism | inhibition, % at 9.3 µM | actives 0.21% (n = 340,000); in the data active = inhibition above about 22%, passing the limit was not always enough
# OPRM1-OPRD1 ag = agonists of OPRM1-OPRD1 heterodimerization, primary screen, cell-based, luminescence | AID 504326, 2011 | actives 0.3% (n = 340,000) | activation, % at 9.3 µM | cells | Mu-type opioid receptor (Homo sapiens) + Delta-type opioid receptor (Homo sapiens), …; in the data active = activation above about 18%
# beta cell repl = inducers of MIN6 beta-cell proliferation, primary screen, ATP luminescence, uHTS | actives 0.29% (n = 330,000) | proliferation, % at 10 µM | MIN6 cells proliferation, ATPlite luminescence, 48 h; cells starved in 0.2% serum; 100% = growth in 10% serum;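 active = compounds whose signal lies at least 3.5 SD above the mean of all wells on their plate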
# MOR-DOR inv conf = inverse agonists of MOR-DOR heterodimerization, confirmation, cell-based, luminescence. actives 20% (n = 580). inhibition, % at 9.3 µM. shares compounds with MOR-DOR inv ag. cells expressing OPRM1/OPRD1 heterodimer; in the data active = inhibition above about 32%
# HTR5A inv count = HTR5A inverse agonists, counter-screen for OPRM1-OPRD1 inverse agonist project, cell-based, luminescence. HTR5A-expressing cells, inverse agonism. 580 tested, under 10 active. shares compounds with MOR-DOR inv ag. inhibition, % at 9.3 µM; call rule not given here
# Hits are given with their value; - = inactive; . = not tested or not shown.
SMILES,pCIP destab,HTR5A ag ctr,HTR5A inv ctr,MOR-DOR inv ag,OPRM1-OPRD1 ag,beta cell repl,MOR-DOR inv conf,HTR5A inv count
CCCCCC(=O)NNC(=S)NC(=O)c1ccccc1[N+](=O)[O-],-,-,-,30.0,-,-,-,-
Cc1ccc(C(=O)COC(=O)CCC(=O)Nc2cc(Cl)ccc2Cl)cc1[N+](=O)[O-],-,-,-,51.5,-,-,36.2,-
Cc1[nH][nH]c(=O)c1C(c1c(C)[nH][nH]c1=O)c1cn(Cc2ccc(F)cc2)c2ccccc12,-,-,-,43,-,.,-,-
Cc1ccc(N=C2C(=O)Nc3c(C)cccc32)cc1,-,-,-,55.2,-,-,31.6,-
Cc1ccc(C(=O)OCC(=O)Nc2ccc3c(c2)OCO3)c(O)c1,.,-,-,-,-,-,.,.
Cc1cc(Cl)ccc1NC(=S)N1CCN(Cc2ccc3c(c2)OCO3)CC1,-,-,-,-,-,-,.,.
COc1cccc(C(=O)NC(=S)Nc2nnn(C)n2)c1,-,-,-,27.9,-,-,-,-
COc1ccc(C)cc1NC(C)C(=O)NC(=O)NC1CCCCC1 (stereo unspecified),.,-,-,-,-,-,.,.
CCC(C)c1ccc(O)c(NC(=S)NC(=O)c2cccnc2)c1 (stereo unspecified),-,-,-,47.2,-,-,-,-
COc1ccc(S(=O)(=O)Nc2ccc(OCC(=O)O)cc2)c2ccccc12,-,-,-,-,-,-,.,.
O=C(CCC(=O)OCC(=O)c1cccc([N+](=O)[O-])c1)Nc1ccccc1Cl,-,-,-,76.8,-,-,-,-
CC(C)(C)OC(=O)NCc1ccc(CNC(=O)c2nc[nH]c2C(=O)N2CCN(C(=O)OC(C)(C)C)CC2)cc1,.,-,-,-,-,-,.,.
C[C@H](C[C@H](O)[C@H]1OC1(C)C)C1=C2C[C@H](O)C3[C@@]4(C)CCC(=O)C(C)(C)C4CC[C@]3(C)[C@@]2(C)CC1 (stereo partly specified),.,-,-,-,-,-,.,.
O=C(NCc1nnnn1-c1ccc(F)c(F)c1)C(=O)c1c[nH]c2ccccc12,.,-,-,-,-,-,.,.
COc1ccc(C(C)=O)cc1CSc1ccc(S(=O)(=O)N2CCOCC2)cn1,.,-,-,-,-,-,.,.
COc1ccc(OC)c(-c2nc(CN3CCCCC3c3cccnc3)c(C)o2)c1 (stereo unspecified),-,-,-,-,-,-,.,.
O=C(CC1(O)C(=O)Nc2ccccc21)c1cccnc1 (stereo unspecified),-,-,-,52,-,-,-,-
CC(C)NC(=O)N(C)C[C@H]1Oc2ccc(NC(=O)Cc3ccccc3)cc2C(=O)N([C@H](C)CO)C[C@@H]1C,.,-,-,-,-,-,.,.
CCCCNC(=S)NNC(=O)c1cc(-c2ccncc2)nc2ccccc12,-,-,-,33.5,-,-,-,-
COc1ccc(N=Cc2[nH]c3ccccc3c2O)cc1,-,-,-,29.9,-,-,-,-
O=C(NNc1ccccc1)c1ccc(Cl)c(Cl)c1,.,-,-,40.1,-,.,53.8,-
O=C(CCCCn1cnc2c(=S)nc[nH]c21)Nc1ccc(C(=O)O)c(O)c1,.,-,-,-,-,.,.,.
COc1ccc(C=NNc2nc3ccccc3s2)cc1,.,-,-,-,-,.,.,.
O=c1oc(CCO)cc2ccc(Br)cc12,.,-,-,-,-,-,.,.
COCCN(C(=O)CSc1nnc(-c2ccccc2F)n1N)c1c(N)n(Cc2ccccc2)c(=O)[nH]c1=O,-,-,-,28.8,-,-,-,-
COc1cccc(NC(=O)NNC(=O)CCc2ccc(O)c(O)c2)c1,-,-,-,-,-,-,.,.
CCOC(=O)C(=CNc1ccc(N2CCCCC2)c(S(=O)(=O)Nc2ccccc2OC)c1)C(=O)OCC,.,-,-,-,-,.,.,.
